Here are results for seven molecules from PubChem BioAssay.

For some assays here: Entries with a potency or affinity are not part of this list. Calls of active or inactive are those of the source.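 The calls were made as follows, unless noted: active = primary screen inhibitor hit that blocks the TRPC4 channel at some tested dose, yielding a dose curve; inactive = the rest.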

The test system of experiment [1] is TRPC4 beta (transient receptor potential cation channel C4), mouse. In words: activators of mouse TRPC4 channel, confirmation, cell-based, Fluo4 calcium, HEK293 TRPC4beta/mu-opioid, duplicates, 10 µM (AID 2426;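 active = fluorescence ratio normalized to control raised more than 50% in primary screen plus both repeat runs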;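 also: percent rise of integrated ratio over buffer wells lacking compound which define 0%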). As to conditions: Fluo4 calcium fluorescence, at 10 µM; stronger effect = higher value.
Experiment [2] deals with transient receptor potential cation channel C4 beta (TRPC4), mouse. In words: activators of mouse TRPC4 channel, confirmation, cell-based, second round, Fluo4, HEK293 TRPC4beta/mu-opioid, 1 µM (AID 2461;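 active = primary screen active and over 50% activation in each of two duplicate runs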;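 as to activation: 0% = wells without test compound as baseline of integrated fluorescence ratio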). As to conditions: Fluo4 calcium fluorescence, at 1 µM; stronger effect = higher value.
Experiment [3] deals with TRPC4 (transient receptor potential cation channel C4 beta), mouse. The experiment in a line: positive allosteric modulators of mouse TRPC4, confirmation, cell-based, second round, Fluo-4, HEK293 TRPC4beta/mu-opioid, 1 µM (AID 2554;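 active = primary screen hit whose fluorescence ratio, in both repeats, exceeds the weak agonist control mean by 3 SD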). As to conditions: DAMGO EC20, Fluo-4 calcium flux, at 1 µM; stronger effect = higher value. Background: Calcium flux is commonly read through the fluorescence of an indicator in the cells.

Experiment [4] concerns TRPC4 beta (transient receptor potential cation channel C4), mouse. In words: positive allosteric modulators of mouse TRPC4, confirmation, cell-based, Fluo-4, HEK293 TRPC4beta/mu-opioid (AID 2555;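 active = primary screen hit whose calcium fluorescence ratio, in both repeats, exceeds the weak agonist control mean by 3 SD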). As to conditions: DAMGO EC20, Fluo-4 calcium flux, at 10 µM; stronger effect = higher value.
For experiment [5], the target named is Short transient receptor potential channel 4 (Mus musculus) (UniProt Q9QUQ5). The experiment in a line: inhibitors of mouse TRPC4 channel, confirmation, cell-based, Fluo4, HEK293 TRPC4beta/mu-opioid (AID 2636;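 active = calcium signal cut by more than 3 SD below the full-agonist control yet still positive, in both repeats and the earlier primary screen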). As to conditions: DAMGO, Fluo4 calcium flux, at 10 µM; stronger effect = higher value.
Experiment [6] shares this target. The experiment in a line: inhibitors of mouse TRPC4 channel, confirmation, cell-based, second round, Fluo4, HEK293 TRPC4beta/mu-opioid, 1 µM (AID 2637;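 active = calcium signal ratio cut to more than 3 SD under the fully stimulated control mean yet still positive, in both repeats and the primary screen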). As to conditions: Fluo4 calcium flux, DAMGO, at 1 µM; stronger effect = higher value.
The target is the same in experiment [7]. The experiment in a line: TRPC4 positive allosteric modulators, dose response, cell-based, HEK293 TRPC4/mu-opioid, Fluo-4 calcium, EC20 DAMGO (AID 434941;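 active = earlier screen potentiator hit that boosts the TRPC4 ion channel at some dose, with a dose response; inactive = no potentiation, no dose response, or not a prior hit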;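 also: calcium entry triggered by an EC20 dose of DAMGO at the co-expressed mu-opioid receptor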).
For experiment [8] the target is unchanged. In words: mouse TRPC4 channel inhibitors, dose response, cell-based, HEK293 TRPC4/mu-opioid, Fluo-4 calcium (AID 434942).
The target of experiment [9] is Short transient receptor potential channel 6 (Mus musculus) (UniProt Q61143). The experiment in a line: inhibition of mouse TRPC6 channel, confirmation, selectivity assay for TRPC4 inhibitor project, cell-based, HEK293, membrane potential dye, duplicate (AID 434948;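 active = active in primary screen and both duplicates, each dropping signal beyond three positive-control SD with fluorescence still positive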). As to conditions: HEK293 TRPC6, membrane potential dye fluorescence, at 10 µM, stimulated with maximal-effect acetylcholine; stronger effect = higher value.

For experiment [10] the target is unchanged. The experiment in a line: activation of mouse TRPC6 channel, confirmation, selectivity assay for TRPC4 activator project, cell-based, HEK293, membrane potential dye, duplicate (AID 434950;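 active = membrane potential signal rise above negative control mean plus 3 SD in both duplicates, also active in the earlier TRPC4 screen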;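 as to activation: 0% = buffer only wells and 100% = acetylcholine maximal-effect wells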). As to conditions: HEK293 TRPC6, membrane potential fluorescence, at 10 µM; stronger effect = higher value.
For experiment [11] the target is unchanged. In words: TRPC6 potentiation by TRPC4 potentiator hits, confirmation, selectivity assay for TRPC4 potentiator project, HEK293 cells, membrane potential dye, duplicate (AID 434952;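 active = compound raising the membrane signal above positive-control mean plus 3 SD in both repeats, and a primary screen hit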). As to conditions: HEK293 TRPC6, membrane potential dye fluorescence, at 10 µM, maximal acetylcholine added after compound; stronger effect = higher value.
The target in experiment [12] is Short transient receptor potential channel 4 (Mus musculus) (UniProt Q9QUQ5). The experiment in a line: calcium flux activators in TRPC4/5HT1a cells, counter-screen for TRPC4 activator project, cell-based, second counter screen, HEK293 TRPC4/5HT1a, Fluo-4 (AID 434977;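 active = calcium signal rise above buffer-control mean plus 5 SD in both duplicates, and also a hit in the primary screen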;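 as to activation: plate controls were assay buffer for no effect and maximal serotonin response for full effect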). As to conditions: Fluo-4 calcium flux, at 10 µM; stronger effect = higher value.
Experiment [13] in a line: calcium flux inhibitors in TRPC4/5HT1a cells, confirmation, counter-screen for TRPC4 inhibitor project, cell-based, second counter screen, HEK293 TRPC4/5HT1a, Fluo-4 (AID 434978;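 active = primary screen active whose calcium signal fell more than 3 SD beyond the full-serotonin control mean in both duplicate plates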;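 also: serotonin given first at submaximal then at maximal dose after compound preincubation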). As to conditions: Fluo-4 calcium flux, at 10 µM, serotonin added to trigger calcium flux; stronger effect = higher value.
For experiment [14], the system named is TRPC4 (mouse), co-expressed with 5HT1a in HEK293. In words: calcium flux potentiators in TRPC4/5HT1a cells, confirmation, counter-screen for TRPC4 potentiator project, cell-based, second counter screen, HEK293 TRPC4/5HT1a, Fluo-4 (AID 434979;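 active = signal rise over 3 SD above mean of control wells given weak agonist, in both repeats and first screen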). As to conditions: Fluo-4 calcium flux, at 10 µM, serotonin added at its EC20 dose; stronger effect = higher value.
Experiment [15] is described as follows: calcium flux activation in mu-opioid HEK293 cells, confirmation, counter-screen for TRPC4 activator project, cell-based, HEK293 mu-opioid receptor line (AID 449723;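 active = hit in primary screen, with calcium signal over 5 SD above buffer well mean in both duplicates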;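 also: counter screen cells carry the mu-opioid receptor alone and lack TRPC4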). As to conditions: Fluo-4 calcium fluorescence, at 10 µM; stronger effect = higher value.
Experiment [16] can be described thus: calcium flux enhancement in mu-opioid HEK293 cells, confirmation, counter-screen for TRPC4 allosteric potentiator project, cell-based, HEK293 mu-opioid receptor line (AID 449724;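 active = calcium signal rise more than 3 SD above the low-dose agonist control mean, in both duplicate plates and the primary screen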;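 also: HEK293 cells carrying mu-opioid receptor only with no TRPC4 channel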). As to conditions: Fluo-4 calcium flux, at 10 µM, compound added before EC20 DAMGO stimulus; stronger effect = higher value.
Experiment [17] is described as follows: thallium flux activation in parental CHO cells, counter-screen for KCNQ1 potentiator project (AID 493006;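 active = duplicate-averaged activation above buffer control mean plus 5 SD of those controls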;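 also: fluorescence ratio of max minus min over baseline after K+ and Tl+ depolarization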). As to conditions: parental CHO-K1 cells, FluxOR thallium flux, at 10 µM; stronger effect = higher value. Background: A counterscreen serves to expose hits that act by an unwanted route or on another target.
The target of experiment [18] is Potassium voltage-gated channel subfamily KQT member 1 (Homo sapiens) (UniProt P51787). The experiment in a line: KCNQ1 potassium channel potentiators, confirmation, FluxOR thallium flux, CHO cells, duplicates (AID 493007;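 active = potentiation averaged over duplicate wells exceeding buffer-only control mean by more than 3 SD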;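 also: cells depolarized by a potassium plus thallium sulfate stimulus after compound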). As to conditions: KCNQ1 cell line, FluxOR thallium flux fluorescence, at 10 µM; stronger effect = higher value, % of reference activator effect, buffer zero.

Experiment [19] concerns the target Potassium voltage-gated channel subfamily KQT member 2 (Rattus norvegicus) (UniProt O88943). The experiment in a line: rat KCNQ2 channel potentiation, selectivity assay for KCNQ1 potentiator project, KCNQ2-CHO-K1 cells (AID 493009;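 active = mean duplicate potentiation above the buffer control mean plus 5 SD of buffer wells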;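 also: assay conditions were tuned for KCNQ1 rather than KCNQ2 modulators; signal is max minus min fluorescence divided by baseline after thallium stimulus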). As to conditions: FluxOR thallium flux fluorescence, at 10 µM; stronger effect = higher value, scaled: buffer 0, activator control 100.
For experiment [20], the target named is Potassium voltage-gated channel subfamily KQT member 1 (Homo sapiens) (UniProt P51787). The experiment in a line: KCNQ1 channel current potentiators, confirmation, orthogonal assay for KCNQ1 potentiator project, IonWorks patch clamp, KCNQ1-CHO cells (AID 493184;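 active = current rise at least 3 SD above the untreated control mean in each of two repeat wells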). As to conditions: automated patch clamp current, at 10 µM; stronger effect = higher value. For orientation: The patch-clamp technique gives a direct electrical read-out from membranes.

Short transient receptor potential channel 6 (Mus musculus), sequence (Q61143 whole entry, looked up): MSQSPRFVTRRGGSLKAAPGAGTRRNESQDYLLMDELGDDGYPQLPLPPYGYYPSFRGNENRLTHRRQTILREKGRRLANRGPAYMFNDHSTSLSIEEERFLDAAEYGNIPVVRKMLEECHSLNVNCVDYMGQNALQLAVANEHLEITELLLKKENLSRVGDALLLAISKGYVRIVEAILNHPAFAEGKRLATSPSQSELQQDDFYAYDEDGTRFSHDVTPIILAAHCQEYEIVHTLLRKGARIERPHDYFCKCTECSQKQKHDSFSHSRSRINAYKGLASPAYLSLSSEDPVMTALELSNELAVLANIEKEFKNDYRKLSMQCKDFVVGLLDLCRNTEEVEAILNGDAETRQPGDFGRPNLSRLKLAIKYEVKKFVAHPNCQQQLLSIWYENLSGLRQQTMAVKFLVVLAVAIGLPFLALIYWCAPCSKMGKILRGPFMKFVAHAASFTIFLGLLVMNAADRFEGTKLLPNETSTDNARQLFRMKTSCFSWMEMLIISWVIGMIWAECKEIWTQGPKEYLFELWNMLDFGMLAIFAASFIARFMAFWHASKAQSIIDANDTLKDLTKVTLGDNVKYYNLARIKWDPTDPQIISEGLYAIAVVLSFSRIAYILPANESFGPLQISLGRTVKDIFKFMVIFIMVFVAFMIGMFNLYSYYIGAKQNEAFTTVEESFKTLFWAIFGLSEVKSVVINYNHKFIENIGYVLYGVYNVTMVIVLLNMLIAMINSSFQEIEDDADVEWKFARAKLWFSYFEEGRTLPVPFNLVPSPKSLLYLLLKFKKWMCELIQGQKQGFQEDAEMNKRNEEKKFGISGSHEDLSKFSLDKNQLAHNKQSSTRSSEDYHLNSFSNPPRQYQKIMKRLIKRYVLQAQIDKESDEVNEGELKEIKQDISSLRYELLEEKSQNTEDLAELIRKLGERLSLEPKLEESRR
Short transient receptor potential channel 4 (Mus musculus), sequence (Q9QUQ5 whole entry, looked up): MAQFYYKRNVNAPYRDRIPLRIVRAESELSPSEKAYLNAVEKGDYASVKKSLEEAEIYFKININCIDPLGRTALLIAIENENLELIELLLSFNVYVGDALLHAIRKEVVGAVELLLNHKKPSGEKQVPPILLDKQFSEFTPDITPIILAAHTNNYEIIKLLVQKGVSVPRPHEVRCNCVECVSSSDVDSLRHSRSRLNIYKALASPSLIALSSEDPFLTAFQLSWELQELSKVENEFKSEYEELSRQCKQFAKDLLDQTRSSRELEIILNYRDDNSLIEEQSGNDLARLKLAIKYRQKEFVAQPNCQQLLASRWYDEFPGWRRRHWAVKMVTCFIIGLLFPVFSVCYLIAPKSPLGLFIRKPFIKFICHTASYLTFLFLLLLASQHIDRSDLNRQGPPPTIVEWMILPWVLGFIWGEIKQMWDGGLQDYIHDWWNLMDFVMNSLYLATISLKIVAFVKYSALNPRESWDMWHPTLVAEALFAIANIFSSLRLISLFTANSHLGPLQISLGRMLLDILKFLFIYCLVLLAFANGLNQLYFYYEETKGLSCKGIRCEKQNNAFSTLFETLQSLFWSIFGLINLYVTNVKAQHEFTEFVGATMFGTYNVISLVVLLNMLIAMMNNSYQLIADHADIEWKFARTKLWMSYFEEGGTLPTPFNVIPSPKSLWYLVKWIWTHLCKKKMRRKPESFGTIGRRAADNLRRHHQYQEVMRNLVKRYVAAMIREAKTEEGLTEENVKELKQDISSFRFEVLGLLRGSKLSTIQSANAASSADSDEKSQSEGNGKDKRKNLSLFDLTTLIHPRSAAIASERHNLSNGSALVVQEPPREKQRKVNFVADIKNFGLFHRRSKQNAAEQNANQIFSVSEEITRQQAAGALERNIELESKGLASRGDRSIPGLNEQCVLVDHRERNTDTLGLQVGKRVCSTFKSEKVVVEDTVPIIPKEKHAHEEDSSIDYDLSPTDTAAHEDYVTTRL
Potassium voltage-gated channel subfamily KQT member 1 (Homo sapiens), sequence (P51787 whole entry, looked up): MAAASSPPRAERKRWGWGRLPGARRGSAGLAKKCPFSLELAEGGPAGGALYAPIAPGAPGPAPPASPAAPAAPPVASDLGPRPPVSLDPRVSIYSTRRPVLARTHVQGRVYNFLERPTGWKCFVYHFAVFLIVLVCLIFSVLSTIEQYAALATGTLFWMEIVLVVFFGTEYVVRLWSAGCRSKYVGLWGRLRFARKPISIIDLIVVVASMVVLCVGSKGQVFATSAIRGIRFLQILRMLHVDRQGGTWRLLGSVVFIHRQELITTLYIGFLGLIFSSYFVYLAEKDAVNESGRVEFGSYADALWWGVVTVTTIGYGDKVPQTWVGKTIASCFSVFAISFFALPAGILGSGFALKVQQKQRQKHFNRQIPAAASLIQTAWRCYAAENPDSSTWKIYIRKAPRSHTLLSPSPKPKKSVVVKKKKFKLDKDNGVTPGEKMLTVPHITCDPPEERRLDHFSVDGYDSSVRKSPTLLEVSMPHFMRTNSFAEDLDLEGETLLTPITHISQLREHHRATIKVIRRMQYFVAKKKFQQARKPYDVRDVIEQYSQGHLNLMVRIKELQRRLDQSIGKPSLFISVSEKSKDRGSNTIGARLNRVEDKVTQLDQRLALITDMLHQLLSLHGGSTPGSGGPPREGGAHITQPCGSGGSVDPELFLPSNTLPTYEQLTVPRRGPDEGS
Potassium voltage-gated channel subfamily KQT member 2 (Rattus norvegicus), sequence (O88943 whole entry, looked up): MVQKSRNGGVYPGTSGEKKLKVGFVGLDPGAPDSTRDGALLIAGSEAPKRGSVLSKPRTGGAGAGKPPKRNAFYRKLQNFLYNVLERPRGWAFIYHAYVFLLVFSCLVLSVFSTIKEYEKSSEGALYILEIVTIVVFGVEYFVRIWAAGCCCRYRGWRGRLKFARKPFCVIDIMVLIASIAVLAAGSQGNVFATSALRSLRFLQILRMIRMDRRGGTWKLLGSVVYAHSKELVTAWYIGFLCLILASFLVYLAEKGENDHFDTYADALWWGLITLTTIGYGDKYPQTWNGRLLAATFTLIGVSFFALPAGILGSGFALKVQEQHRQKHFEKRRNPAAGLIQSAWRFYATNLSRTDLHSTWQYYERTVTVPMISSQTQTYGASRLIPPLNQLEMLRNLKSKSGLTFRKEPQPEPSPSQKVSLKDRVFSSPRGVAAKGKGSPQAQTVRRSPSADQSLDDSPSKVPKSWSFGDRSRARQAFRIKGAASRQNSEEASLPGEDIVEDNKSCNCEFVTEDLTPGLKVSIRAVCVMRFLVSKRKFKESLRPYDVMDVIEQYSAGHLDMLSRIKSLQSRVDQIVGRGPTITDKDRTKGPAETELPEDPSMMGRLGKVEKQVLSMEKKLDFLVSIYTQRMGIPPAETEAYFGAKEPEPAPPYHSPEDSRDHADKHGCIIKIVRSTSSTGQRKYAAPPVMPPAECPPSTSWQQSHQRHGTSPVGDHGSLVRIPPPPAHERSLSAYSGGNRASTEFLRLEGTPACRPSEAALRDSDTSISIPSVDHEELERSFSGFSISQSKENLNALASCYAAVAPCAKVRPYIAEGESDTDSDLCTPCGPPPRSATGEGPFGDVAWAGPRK

As for `Cc1ccccc1C(=O)NNC(=S)NC(=O)c1ccccc1`, the activation in experiment [1] was 215% (active); in [10] it was 43.5% (active); in experiment [12], 121% (active); in experiment [15], 72.9% (active). The outcome in experiment [2], in experiment [3], in experiment [4], in [5], in experiment [6] and in [7] was inactive. Besides, the result in experiment [8], in experiment [9], in [11], in [13], in experiment [14] and in experiment [16] was inactive.
As for `CCn1c(N)[n+](CC(=O)Nc2ccc(SC(F)F)cc2)c2ccccc21`, the values for the activation in experiment [1] and in [12] were 200% (active) and 10.3% (active), respectively. For the same molecule, the outcome in experiment [2], in [3], in [4], in [5], in experiment [6] and in experiment [7] was inactive. Also, the outcome in [8], in experiment [9], in experiment [10], in [11], in [13] and in experiment [14] was inactive. The outcome in [15] and in [16] was inactive.
Turning to `CCN1CCN(c2ccc(S(=O)(=O)N3CCOCC3)cc2NC(=O)C(C)Oc2cccc(Cl)c2)CC1` (stereo unspecified), the activation in experiment [1] was 83% (active); in [10] it was 38% (active); in [12] it was 11.3% (active). In addition, the result in experiment [2], in [3], in experiment [4], in [5], in [6] and in [7] was inactive. The result in experiment [8], in experiment [9], in experiment [11], in [13], in experiment [14] and in experiment [15] was inactive. For the same molecule, the outcome in [16] was inactive.
Consider `Cc1ccc(NS(=O)(=O)c2ccc(C(=O)N3CC(C)CC(C)C3)cc2)cc1` (stereo unspecified), for which the activation in experiment [1] was 103% (active); in [10], 65.5% (active); in experiment [12], 43.8% (active); in experiment [15], 25.6% (active); in [17] it was 138% (active). In addition, the result in [2], in experiment [3], in experiment [4], in experiment [5], in [6] and in experiment [7] was inactive. The outcome in experiment [8], in [9], in experiment [11], in experiment [13], in experiment [14] and in experiment [16] was inactive. For the same molecule, the result in [18], in [19] and in experiment [20] was inactive.
For the molecule `O=C(C1CCCN(Cc2ccccc2)C1)N1CCc2ccccc2C1` (stereo unspecified), the activation in experiment [1] is 105% (active); in [2], 94% (active); in experiment [10], 71% (active); in experiment [12], 40.5% (active). Besides, the result in experiment [3], in experiment [4], in experiment [5], in [6], in experiment [7] and in [8] was inactive. Further, the call in [9], in [11], in experiment [13], in [14], in [15] and in experiment [16] was inactive.
`CC(=O)N1CCc2cc(Br)cc(S(=O)(=O)NCCCN(C)Cc3ccccc3)c21`: the activation in experiment [1] was 87% (active); in experiment [2] it was 72% (active); in [12], 27.8% (active). Moreover, the outcome in experiment [3], in [4], in experiment [5], in experiment [6], in [7] and in experiment [8] was inactive. In addition, the result in [9], in experiment [10], in experiment [11], in [13], in [14] and in [15] was inactive. Also, the outcome in experiment [16] was inactive.
Consider `CCN1CCN(c2c(S(=O)(=O)c3ccc(C)c(C)c3)cnc3ccc(F)cc23)CC1`, for which the figures for the activation in [1] and in [10] were 106% (active) and 50% (active), respectively. Further, the result in experiment [2], in experiment [3], in [4], in experiment [5], in experiment [6] and in experiment [7] was inactive. The outcome in [8], in [9], in experiment [11], in experiment [12], in [13] and in [14] was inactive. The outcome in experiment [15] and in [16] was inactive.
